The list is not random: actives were taken first. Their share in the collection is about 1.7%.
SARS 3CLpro inh – SARS-CoV 3CLpro protease inhibition | 290,000 compounds, 0.14% hits | P0C6X7 | recombinant SARS-CoV 3CLpro, quenched FRET peptide cleavage | AID 1706 | inhibition, % at 6 µM; in the data active = inhibition above about 12%
BH1578 lux ind – quorum light induction in luxS cqsA deficient V. cholerae; V. cholerae BH1578 lux reporter, luminescence, 6 h; activation, % at 18.7 µM; 350,000 compounds, 0.16% hits; in the data active = activation mostly above about 9.7%, no sharp cut-off
PfHsp40 yeast – compounds rescuing yeast from Plasmodium falciparum HSP40 toxicity; growth rescue, % at 12.5 µM; S. cerevisiae expressing PfHsp40, growth rescue, ATP luminescence; 340,000 compounds, 0.68% hits; in the data active = growth rescue above about 28%, passing the limit was not always enough;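 note: yeast W303a lacking pdr1 and pdr3 grown in galactose medium; growth measured after three days at 30 °C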
VHR inh abs – inhibitors of human VHR1 phosphatase (DUSP3). P51452. recombinant VHR phosphatase, pNPP absorbance. inhibition, % at 13.3 µM. 290,000 compounds, 0.52% hits. AID 1654; in the data active = inhibition above about 50%
Target sequence (P51452 whole entry, looked up): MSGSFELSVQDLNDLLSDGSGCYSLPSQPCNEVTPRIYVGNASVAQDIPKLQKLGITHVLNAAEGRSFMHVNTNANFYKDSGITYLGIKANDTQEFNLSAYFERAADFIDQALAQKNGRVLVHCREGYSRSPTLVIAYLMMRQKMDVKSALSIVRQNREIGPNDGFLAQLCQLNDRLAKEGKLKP
MazEF act – activators of E. coli MazEF toxin-antitoxin RNase | FAM/BHQ RNA-DNA oligo cleavage fluorescence, 5 h | activation, % at 20 µM | P0AE70 | AID 504720 | 350,000 compounds, 0.32% hits; in the data active = activation above about 50%
Target sequence (P0AE70 whole entry, looked up): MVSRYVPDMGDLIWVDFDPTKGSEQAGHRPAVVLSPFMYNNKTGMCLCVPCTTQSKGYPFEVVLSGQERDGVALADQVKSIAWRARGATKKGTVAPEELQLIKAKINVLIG
BJeLR lethal – BJeLR cell viability loss | inhibition, % (no concentration beside the values) | AID 1554 | BJeLR (HRASV12) viability, CellTiter-Glo ATP luminescence, 48 h | 300,000 compounds, 0.17% hits; in the data active = inhibition above about 50%
Large screens that a line does not name were inactive.

Cc1cc(Cl)n2c(nc3ccccc32)c1C#N	BJeLR lethal 61
COc1ccc(N2CC(C(=O)N[C@@H](CC(C)C)C(=O)NC3CCCCC3)CC2=O)cc1 (some centres not stated)	VHR inh abs 55.5
Cc1cccc(CN(C)C[C@@H]2OCc3cnnn3CCCC(=O)N([C@H](C)CO)C[C@H]2C)c1	none (no result: SARS 3CLpro inh, PfHsp40 yeast, VHR inh abs, BJeLR lethal)
O=[N+]([O-])c1cc(F)c2cccnc2c1O	PfHsp40 yeast 73
COc1ccc(NC(=O)N(C)C[C@@H]2OCc3cnnn3CCCC(=O)N([C@@H](C)CO)C[C@H]2C)cc1	none (no result: SARS 3CLpro inh, PfHsp40 yeast, VHR inh abs, BJeLR lethal)
CCN1CCc2c(sc(NC(=S)NC(=O)c3ccccc3)c2C#N)C1	MazEF act 62
COc1ccc(N/C=C\C(=O)c2ccc(C)cc2)cc1OC	MazEF act 255
COc1ccc(/C=C/C(=O)c2ccc([N+](=O)[O-])o2)cc1OC	BJeLR lethal 69.8 (no result: SARS 3CLpro inh, BH1578 lux ind, PfHsp40 yeast, VHR inh abs)
Cc1csc(SCC(=O)Nc2cc(S(=O)(=O)N(C)C)ccc2C)n1	none (no result: SARS 3CLpro inh, VHR inh abs)
Cc1ccc(-c2csc3ncnc(N4CCN(S(=O)(=O)c5cccs5)CC4)c23)cc1	PfHsp40 yeast 122.4 (no result: SARS 3CLpro inh, VHR inh abs, BJeLR lethal)
Oc1ccccc1N=Cc1c(O)ccc2oc3c(c12)CCCC3	PfHsp40 yeast 190
O=C(CCCC(=O)Nc1cccc(Br)c1)N/N=C/c1cc([N+](=O)[O-])ccc1O	none
COc1ccc(C)cc1NC(=O)c1ccc(NC(=O)CC2SC(N3CCCC3)=NC2=O)cc1 (configuration not stated)	BH1578 lux ind 7.6
Cc1ccc(NS(=O)(=O)c2ccc(C(=O)N3CCCC(C(F)(F)F)C3)cc2)cc1 (configuration not stated)	PfHsp40 yeast 50.7 (no result: SARS 3CLpro inh, VHR inh abs)
CCOc1ccc(S(=O)(=O)N2CCCC(C(=O)Nc3cccc(C)c3)C2)cc1 (configuration not stated)	none
COc1ccc(CNC(=O)CC(C)S(=O)(=O)c2ccc3c(c2)NC(=O)CO3)cc1 (configuration not stated)	none
COc1cccc(CNC(=O)c2ccncc2)c1	none
CCC1(O)C(=O)OCc2c1cc1n(c2=O)Cc2cc3cc(O)ccc3nc2-1 (configuration not stated)	none (no result: SARS 3CLpro inh, VHR inh abs, BJeLR lethal)
CCN(C(=O)COC(=O)c1cccc(S(=O)(=O)N2CCOCC2)c1)C1CCS(=O)(=O)C1 (configuration not stated)	none (no result: SARS 3CLpro inh, VHR inh abs)
CC(C)c1cc(-c2cc(C(=O)NCc3ccccc3)on2)nc(NCC2CC2)n1	PfHsp40 yeast 387 (no result: SARS 3CLpro inh)
O=C(NCCS(=O)(=O)N1CCN(c2ccccc2)CC1)C1CCCCC1	none (no result: SARS 3CLpro inh, PfHsp40 yeast, VHR inh abs, BJeLR lethal)
O=C(CN(c1cccc(Br)c1)S(=O)(=O)c1ccccc1)N/N=C/c1cc([N+](=O)[O-])ccc1O	PfHsp40 yeast 247 (no result: SARS 3CLpro inh, VHR inh abs)
CCOc1cc(/C=C2\COc3ccccc3C2=O)cc(Br)c1OCC(=O)N(C)C	BJeLR lethal 65
CC(C)N1CCN(c2ccc(OC[C@H]3CO[C@](Cn4cncn4)(c4ccc(Cl)cc4Cl)O3)cc2)CC1	PfHsp40 yeast 222 (no result: SARS 3CLpro inh, VHR inh abs, BJeLR lethal)
O=C(/C=C/NNC(=O)c1ccc(Br)cc1)c1ccccc1	none
COc1ccc(S(=O)(=O)NC2CCCCC2)c(C)c1C	PfHsp40 yeast 86
CCCNC(=O)Cn1c(=O)/c(=C/c2ccc(-c3cccc([N+](=O)[O-])c3)o2)s/c1=C\C(=O)C(C)(C)C	MazEF act 54 (no result: SARS 3CLpro inh, VHR inh abs, BJeLR lethal)
CCN(C(=O)c1ccc2c(c1)OCO2)C1CCS(=O)(=O)C1 (configuration not stated)	none (no result: SARS 3CLpro inh, VHR inh abs)
COc1cnc(-c2ccccn2)nc1Sc1ccccc1	PfHsp40 yeast 268
Cc1ccc(S(=O)(=O)N2C[C@H]3[C@H]4C(=O)N(c5ccccc5)C(=O)[C@H]4C[C@H](OC(=O)NC4CCCC4)[C@@]3(O)C2)cc1	none (no result: SARS 3CLpro inh, PfHsp40 yeast, VHR inh abs, BJeLR lethal)
CC(=O)Nc1ccc(NC(=O)CSc2nnc(NC(=O)c3ccccc3F)s2)cc1	none (no result: SARS 3CLpro inh, PfHsp40 yeast, VHR inh abs, BJeLR lethal)
CNC(=O)c1ccc(CN(C)C(=O)c2cccc(S(=O)(=O)N3CCc4ccccc4C3)c2)cc1	none (no result: SARS 3CLpro inh, PfHsp40 yeast, VHR inh abs, BJeLR lethal)
COc1cc(/C=C/C(=O)c2ccc([N+](=O)[O-])o2)ccc1O	BJeLR lethal 92.4 (no result: SARS 3CLpro inh, VHR inh abs)
O=C1c2ccccc2S(=O)(=O)c2cc(C(=O)N3CCC(C(=O)N4CCCCC4)CC3)ccc21	none (no result: SARS 3CLpro inh, BH1578 lux ind, PfHsp40 yeast, VHR inh abs)
CCC(=O)Nc1ccc(NC(=O)c2ccc3c(c2)OCO3)cc1	none
NC(=O)C1CCN(C2CC(=O)N(c3ccc(F)c(Cl)c3)C2=O)CC1 (configuration not stated)	PfHsp40 yeast 204
O=C(CNC1CCCCCC1)c1cccs1	none
COc1cccc(C2NC(=S)NC3=C2CCc2ccccc23)c1 (configuration not stated)	PfHsp40 yeast 173.0
NC(=O)c1c(NC(=O)c2c(F)cccc2F)sc2c1CCN(Cc1ccccc1)C2	none
CC1CCC(NC(=O)c2cc(S(=O)(=O)N(C)C)ccc2N2CCCC2)CC1 (configuration not stated)	none (no result: SARS 3CLpro inh, VHR inh abs)
